The whole screen tested about 340,000 compounds, of which about 3,300 (0.97%) were called active. Another 9% or so got no clear call; they are omitted. Calls come from the whole dose curve; as a rule, active = well fitted inhibition curve with a large enough effect; inconclusive = small, poorly fitted or top-dose-only effect, or effect the other way; inactive = flat fitted curve, though single readings scatter. The list shows a part of the results.
experiment: qHTS Assay for Modulators of miRNAs and/or Inhibitors of miR-21; details: HeLa miR-21-FLuc reporter, luciferase luminescence, 48 h; actives lower the signal; note: nearly all actives have a fitted effect of over 55% in size
Outline: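 Using DMEM plus 10% FBS, HeLa miR-21-FLuc cells are incubated with test compounds (final up to about 40uM) for 48 hours; firefly luciferase signal is then imaged following reagent-mediated lysis.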
Potency is the fitted concentration of half-maximal effect.

Potency, active:
COc1ccc(-c2cc(=NC(CC(C)C)C(=O)O)c3cc(C)ccc3o2)cc1 (centres undefined) 0.369 µM
Nc1nc(Nc2cccc(Cl)c2)nc(NCc2ccco2)c1[N+](=O)[O-] 13.1 µM
Cn1c(CNc2ccc(O)cc2)nc2ccccc21 16.5 µM
Clc1cc2nc(-c3cccnc3Cl)[nH]c2cc1Cl 1.04 µM
COc1ccc(C(=O)NCCOc2ccccc2Cl)c(OC)c1OC 5.85 µM
COc1ccc(C(=O)Nc2nc3ccccc3[nH]2)cc1OC 1.85 µM
C/C(=N\Nc1nncc2ccccc12)c1cccc(OC(F)F)c1 0.414 µM
COc1ccc(C(=O)NCCSC2CCCCC2)cc1 7.36 µM
Oc1c(C2=NCCNC(C(F)(F)F)=C2)ccc2ccccc12 2.07 µM
CC(=O)Nc1nc2ccc(NC(=O)c3ccco3)cc2s1 10.4 µM
O=C(Nc1ccn(-c2ccccc2)n1)c1ccccc1Br 13.1 µM
O=C(NNc1nc2ccccc2s1)Nc1ccccc1 4.65 µM
CC/C(=N/NC(=O)c1ccccc1)c1ccc(OCCN2CCOCC2)cc1 2.93 µM
Cc1cc(C(=O)COC(=O)c2ccc(O)cc2)c(C)n1Cc1ccco1 1.85 µM
Clc1c(-c2ccccc2)nc2ccccn12 5.21 µM
CC(O)c1ccc(OCCN(C)c2ccccn2)cc1 (centres undefined) 16.5 µM
COc1cccc(C(=O)Nc2nnc(-c3ccccc3)s2)c1 0.826 µM
O=S(=O)(Nc1cccc(-c2ccc(N3CCCCCC3)nn2)c1)c1ccc(F)cc1 13.1 µM
COc1ccc(C(=O)CCNc2cccc(Cl)c2)cc1 7.36 µM
Nc1ccc(SCc2nc3cccc4c3n2CCC4)cc1 14.7 µM
C/C(=N\NC(=O)c1ccoc1C)c1ccc(Br)s1 11.7 µM
Cc1nn(Cc2ccccc2Cl)c(Cl)c1C(=O)NCCc1ccccc1 2.07 µM
Cc1cc(C)cc(Nc2ccc(C(=O)O)cc2N)c1 18.5 µM
Cc1cc(C(=O)COC(=O)c2cc(Cl)ccc2N)c(C)n1Cc1ccco1 2.93 µM
Cc1ccccc1CNC(=O)Cc1ccccc1[N+](=O)[O-] 5.21 µM
N#Cc1cc2cc3c(cc2nc1SCC(=O)N1CCOCC1)OCO3 0.656 µM
CSc1c(C#N)c(N)c(C#N)c2c1COC(C)(C)C2 18.5 µM
Cc1ccc(C(=O)Cc2cc3ccccc3oc2=O)c(C)c1 2.07 µM
O=C(Cn1nnc(-c2ccc3c(c2)OCO3)n1)Nc1ccccc1C(=O)O 14.7 µM
O=C(N/N=C1/CC2C=CCC12)c1cccs1 (centres undefined) 11.7 µM
CCOc1ccc(/C=N/N(C)c2ccccc2)cc1OC 4.65 µM
COc1cc(SC)ccc1C(=O)Nc1ccc2c(c1)CCC2 1.31 µM
COc1ccc(NC(=O)n2ncc3cc(Cl)ccc32)cc1OC 8.26 µM
Oc1ccc(-c2cn3ccccc3n2)cc1O 3.29 µM
CC(NC(=O)c1sc2ccccc2c1Cl)C1CCCO1 (centres undefined) 5.21 µM
O=C(c1ccc(F)cc1)N1CCC(c2ccccc2)C1 (centres undefined) 7.36 µM
O=C(CCCc1ccccc1)Nc1cccc(C(=O)O)c1 0.464 µM
Cc1scc(C(=O)N/N=C/c2ccc(Cl)s2)c1C 1.65 µM
CC(=O)Nc1ccc(-c2csc(NCc3ccco3)n2)cc1 4.14 µM
COc1cc(/C=N/O)ccc1OCc1ccc(Cl)cc1 0.369 µM
COc1ccccc1NC(=O)c1ccc2nsnc2c1 7.36 µM
COc1ccc2c(c1)-c1nc(NC(=O)c3ccco3)sc1CC2 13.1 µM
CSc1nc(N)nc(SCC(=O)OC(C)C)c1C#N 13.1 µM
NNCCc1ccccc1 14.7 µM
Cc1cc(C(=O)Nc2ccc3ccccc3c2)oc1C 0.293 µM
O=C(Nc1ccc(F)cc1)/C(Cl)=C/c1ccccc1 1.31 µM
COc1ccc(OCC(=O)Nc2ccc(-c3nc4cc(C)c(C)cc4o3)cc2)cc1 0.131 µM
Oc1ccc(/C=N/Nc2ccc(Cl)nn2)cc1O 13.1 µM
O=C(c1cccc(C(F)(F)F)c1)C1CCCN(C(=O)CN2CCCC2=O)C1 (centres undefined) 3.29 µM
O=C(Nc1cccc(O)c1)c1c(O)c2ccccc2[nH]c1=O 1.47 µM
Cn1c(SCc2c(F)cccc2Cl)nnc1-c1cnccn1 4.14 µM
Cc1cc(C(=O)CSc2ccccc2)cc(C)c1O 9.27 µM
Cc1cccc(Nc2n[nH]c(C)c2[N+](=O)[O-])c1 0.736 µM
O=C(CC1CCCCC1)Nc1nc2ccccc2s1 1.85 µM
Cc1ccc(NC(=O)CC2CCCC2)c(Br)c1 14.7 µM
Cc1ccc(-c2nc3ccccn3c2Nc2ccc3c(c2)OCCO3)s1 1.85 µM
COc1ccc(NC(=O)c2ccc(C)cc2)c(OC)c1 5.85 µM
CCOc1ccc(N2Nc3n[nH]c(N)c3N2)cc1 16.5 µM
CC1=NN(C(=O)c2ccc(C)o2)C(O)(c2ccccc2)C1 (centres undefined) 16.5 µM
Cc1nnc(OCc2nc3ccccc3n2C)c2ccccc12 16.5 µM
Cc1cccnc1Nc1nc(-c2ccc(O)c(O)c2)cs1 4.65 µM
CN1CCc2c(sc3c2C(=O)NC(c2cccc(OC(=O)c4cccs4)c2)N3)C1 (centres undefined) 18.5 µM
CCc1c(C)c2ccc(O)c(CN3CCN(c4ccccc4)CC3)c2oc1=O 6.56 µM
O=C(Nc1ccc(NC(=O)c2cccs2)cc1)c1cccs1 5.21 µM
COc1ccc(C2Nc3ccccc3C(=O)N2c2ccc(C)cc2)cc1Cn1nnc2ccccc21 (centres undefined) 6.56 µM
CC(C)OC(=O)CSc1nc(N)c(C#N)cc1C#N 5.85 µM
COc1ccc(-c2coc3cc(O)ccc3c2=O)cc1OC 13.1 µM
O=c1oc2ccccc2cc1NCc1ccccc1O 10.4 µM
Cc1cccc(C(=O)Nc2sc3c(c2C#N)CCCCC3)c1 0.261 µM
CCOc1ccc2c(c1)c(N=Nc1cccc(C(=O)O)c1)c(O)n2C 6.56 µM
COCCc1nn2c(=O)cc(COC(=O)c3ccccc3C)nc2s1 10.4 µM
COc1ccc2c(c1)O[C@H](c1ccc3c(c1)OCO3)[C@@H](O)C2=O 11.7 µM
CC(=O)c1sc(-c2ccc(F)cc2F)nc1C 14.7 µM
Clc1ccccc1OCc1nnc(-c2ccccc2)o1 7.36 µM
O=C(NC1CCCC1)c1cc(-c2ccccc2Cl)on1 1.65 µM
Cc1cc2nc(-c3cccc(NC(=O)COc4ccc(C(C)C)cc4)c3)oc2cc1C 0.369 µM
O=C(Nc1ccccc1Cl)c1ccc(-c2ccccn2)s1 0.826 µM
CCc1ccc(-n2nnc(-c3nc(-c4ccccc4)no3)c2C)cc1 1.17 µM
CC(=O)Cn1cnc2sc(-c3ccccc3)cc2c1=O 4.14 µM
Cc1c(-c2nnc(SCC(=O)Nc3ccccc3F)o2)nnn1-c1ccc(F)cc1 2.93 µM
Cc1cc(C(=O)CSc2ccc3c(c2)OCCO3)c(C)n1C1CC1 7.36 µM
CC1CCCC(C)N1C(=O)c1cc(-c2cccs2)on1 (centres undefined) 16.5 µM
O=C(O)c1cccc(N/N=C/c2cccc3ccccc23)c1 0.0826 µM
O=C(NC1CCCCC1)c1ccc(-c2cccc([N+](=O)[O-])c2)o1 1.31 µM
Cc1ccc2c(c1)COc1c3ccc(C(=O)N4CCOCC4)cc3nn1-2 5.21 µM
O=C(c1ccc2c3n(nc2c1)-c1ccc(Cl)cc1CO3)N1CCOCC1 5.21 µM
C=CCn1c(C)csc1=Nc1ccc(C(C)=O)cc1 10.4 µM
c1ccc(CCSc2nccn2-c2ccccc2)cc1 1.85 µM
CCCCSc1nc2ccccc2[nH]1 13.1 µM
CC(=O)N1N=C(c2ccc(C)cc2)OC1c1ccc(C(C)C)cc1 (centres undefined) 3.29 µM
Cc1ccc(O)c(-n2nc3ccccc3n2)c1 11.7 µM
Cc1ccc2oc(-c3cccc(NC(=O)Cn4cnc5c(=O)n(C)c(=O)n(C)c54)c3)nc2c1 6.56 µM
Cc1cc(C)n(-c2cc(C(C)(C)C)nc3c(-c4ccccc4)cnn23)n1 2.61 µM
Cc1cc(/C=C\c2ccccc2)nc2ccccc12 7.36 µM
COc1ccc2c(CC(=O)N3CCc4ccccc43)coc2c1 2.93 µM
Cc1ccc(/C=C(\C#N)C(=O)Nc2ccc(Br)cc2)o1 0.656 µM
Nc1c(C(=O)N2CCCCC2)sc2nc3c(cc12)CCCC3 1.31 µM
COC(=O)c1ccc(COc2ccc(C)cc2[N+](=O)[O-])o1 13.1 µM
COc1ccc(-c2nnc(-c3ccc(C)cc3)o2)cc1 2.07 µM
CC(C)Sc1nc(N)nc(-c2cccs2)c1C#N 2.93 µM
Cc1ccc2oc(C(=O)N(C)Cc3ccon3)c(C)c2c1 4.14 µM
Cc1ccsc1/C=C1\CCC(C2CCCC2)C1=O (centres undefined) 3.69 µM
CCOc1ccc(OCCn2nnc3ccccc3c2=O)cc1 5.21 µM
C=CCn1c(SCC(N)=O)nnc1-c1cc2c(s1)CCC(CC)C2 (centres undefined) 13.1 µM
